# Experimental data from paper PMC8384837, “Expanding the binding specificity for RNA recognition by a PUF domain”.
# What was measured:
# Assay in all cases: yeast three-hybrid, YBZ-1, SC-Leu-His + 0.5 mM 3-AT, 4 days
# Conditions in all cases: tags: N-Gal4 AD-HA kept; label: inside an RPR1-promoter hybrid RNA with tandem MS2 sites; ssRNA
# PUM1 PUF domain R8-RKK = PUM1 PUF domain R8-RKK (Homo sapiens, UniProt Q14671 828-1176, N1122R;Y1123K;Q1126K)
# How it was run: (§1)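 The interaction score is the logarithmic change in variant frequency from input to selection. It uses log2, with a pseudocount of 1 for absent variants, and frequencies came from PCR-amplified, Illumina-sequenced repeat regions. The libraries were Pumilio-1 PUF domains randomized at the three base-contacting residues per repeat, co-expressed with matching RNA elements in strain YBZ-1 (LexA–MS2 coat fusion, HIS3 reporter). Plating lasted four days on SC-Leu (input) or SC-Leu-His + 0.5 mM 3-AT (selection).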
# PUM1 PUF domain R8-LYK = PUM1 PUF domain R8-LYK (Homo sapiens, UniProt Q14671 828-1176, N1122L;Q1126K)
# How it was run: as §1
# PUM1 PUF domain R5-GWS = PUM1 PUF domain R5-GWS (Homo sapiens, UniProt Q14671 828-1176, C1007G;R1008W;Q1011S)
# How it was run: as §1
# PUM1 PUF domain R6-VFS = target: T1, PUM1 PUF domain R6-VFS (Homo sapiens, UniProt Q14671 828-1176, N1043V;Y1044F;Q1047S)
# T1 sequence: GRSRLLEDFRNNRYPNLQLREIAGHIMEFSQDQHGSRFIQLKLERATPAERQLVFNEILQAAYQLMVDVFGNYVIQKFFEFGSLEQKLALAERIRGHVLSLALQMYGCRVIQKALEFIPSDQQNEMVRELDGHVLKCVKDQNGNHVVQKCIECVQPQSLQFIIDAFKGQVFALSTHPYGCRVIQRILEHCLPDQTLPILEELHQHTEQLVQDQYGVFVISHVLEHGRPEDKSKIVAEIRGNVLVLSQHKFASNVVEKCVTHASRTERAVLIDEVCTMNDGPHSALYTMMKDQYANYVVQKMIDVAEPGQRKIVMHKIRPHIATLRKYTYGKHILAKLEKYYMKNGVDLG
# How it was run: as §1
# PUM1 PUF domain R3-FSS = PUM1 PUF domain R3-FSS (Homo sapiens, UniProt Q14671 828-1176, C935F;R936S;Q939S)
# How it was run: as §1
# PUM1 PUF domain R7-TVA = PUM1 PUF domain R7-TVA (Homo sapiens, UniProt Q14671 828-1176, S1079T;N1080V;E1083A)
# How it was run: as §1
# PUM1 PUF domain R3-MWG = PUM1 PUF domain R3-MWG (Homo sapiens, UniProt Q14671 828-1176, C935M;R936W;Q939G)
# How it was run: as §1
# PUM1 PUF domain R2-CFP = PUM1 PUF domain R2-CFP (Homo sapiens, UniProt Q14671 828-1176, N899C;Y900F;Q903P)
# How it was run: as §1
# PUM1 PUF domain R5-KGL = PUM1 PUF domain R5-KGL (Homo sapiens, UniProt Q14671 828-1176, C1007K;R1008G;Q1011L)
# How it was run: as §1
# PUM1 PUF domain R1-RGI = PUM1 PUF domain R1-RGI (Homo sapiens, UniProt Q14671 828-1176, S863R;R864G;Q867I)
# How it was run: as §1
sequence,measurement,setting,value
GGCUAGAACUAGUGGAUCCCCCGGCGCCCGGCGGCUCGAGCCCGGGUAAGCGUAAAUAGUCUGCAUGCCGCCGGGCGCCAUGCCUGCAGGUCGACUCUAGAAAACAUG,binding signal,PUM1 PUF domain R8-RKK,4.27 log2 enrichment (interaction score)
same,binding signal,PUM1 PUF domain R8-LYK,5.14 log2 enrichment (interaction score)
GGCUAGAACUAGUGGAUCCCCCGGCGCCCGGCGGCUCGAGCCCGGGUAAGUGUAAAUAGUCUGCAUGCCGCCGGGCGCCAUGCCUGCAGGUCGACUCUAGAAAACAUG,binding signal,PUM1 PUF domain R8-RKK,4.25 log2 enrichment (interaction score)
same,binding signal,PUM1 PUF domain R5-GWS,4.65 log2 enrichment (interaction score)
same,binding signal,PUM1 PUF domain R6-VFS,2.71 log2 enrichment (interaction score)
same,binding signal,PUM1 PUF domain R8-LYK,5.28 log2 enrichment (interaction score)
GGCUAGAACUAGUGGAUCCCCCGGCGCCCGGCGGCUCGAGCCCGGGUAAGUGUAAGUAGUCUGCAUGCCGCCGGGCGCCAUGCCUGCAGGUCGACUCUAGAAAACAUG,binding signal,PUM1 PUF domain R3-FSS,2.46 log2 enrichment (interaction score)
GGCUAGAACUAGUGGAUCCCCCGGCGCCCGGCGGCUCGAGCCCGGGUAAGUUUAAAUAGUCUGCAUGCCGCCGGGCGCCAUGCCUGCAGGUCGACUCUAGAAAACAUG,binding signal,PUM1 PUF domain R7-TVA,3.46 log2 enrichment (interaction score)
GGCUAGAACUAGUGGAUCCCCCGGCGCCCGGCGGCUCGAGCCCGGGUAAGUGUAAUUAGUCUGCAUGCCGCCGGGCGCCAUGCCUGCAGGUCGACUCUAGAAAACAUG,binding signal,PUM1 PUF domain R3-MWG,3.86 log2 enrichment (interaction score)
GGCUAGAACUAGUGGAUCCCCCGGCGCCCGGCGGCUCGAGCCCGGGUAAGUGUAAAAAGUCUGCAUGCCGCCGGGCGCCAUGCCUGCAGGUCGACUCUAGAAAACAUG,binding signal,PUM1 PUF domain R2-CFP,10.2 log2 enrichment (interaction score)
GGCUAGAACUAGUGGAUCCCCCGGCGCCCGGCGGCUCGAGCCCGGGUAAGUGUCAAUAGUCUGCAUGCCGCCGGGCGCCAUGCCUGCAGGUCGACUCUAGAAAACAUG,binding signal,PUM1 PUF domain R5-KGL,3.86 log2 enrichment (interaction score)
GGCUAGAACUAGUGGAUCCCCCGGCGCCCGGCGGCUCGAGCCCGGGUAAGUGUAAAUUGUCUGCAUGCCGCCGGGCGCCAUGCCUGCAGGUCGACUCUAGAAAACAUG,binding signal,PUM1 PUF domain R1-RGI,1.53 log2 enrichment (interaction score)
GGCUAGAACUAGUGGAUCCCCCGGCGCCCGGCGGCUCGAGCCCGGGUAAGUGUAAAUCGUCUGCAUGCCGCCGGGCGCCAUGCCUGCAGGUCGACUCUAGAAAACAUG,binding signal,PUM1 PUF domain R1-RGI,2.06 log2 enrichment (interaction score)
